The source of these data is PubChem BioAssay AID588489 (Sanford-Burnham Center for Chemical Genomics, 2011).

The structures appear in SMILES notation. Screen size: about 360,000 compounds; about 1,300 (0.36%) were called active. What follows is part of a selection rich in actives, with near analogues and random picks from the rest. A number with no mark means an inactive call. Rule as the data show it: active = inhibition above about 35% (passing the limit was not always enough); inactive = the rest.

Usually inhibition stands for the change of the read-out against control, counted positive when it falls.

Polyadenylate-binding protein 1 (Homo sapiens), sequence (P11940 whole entry, looked up): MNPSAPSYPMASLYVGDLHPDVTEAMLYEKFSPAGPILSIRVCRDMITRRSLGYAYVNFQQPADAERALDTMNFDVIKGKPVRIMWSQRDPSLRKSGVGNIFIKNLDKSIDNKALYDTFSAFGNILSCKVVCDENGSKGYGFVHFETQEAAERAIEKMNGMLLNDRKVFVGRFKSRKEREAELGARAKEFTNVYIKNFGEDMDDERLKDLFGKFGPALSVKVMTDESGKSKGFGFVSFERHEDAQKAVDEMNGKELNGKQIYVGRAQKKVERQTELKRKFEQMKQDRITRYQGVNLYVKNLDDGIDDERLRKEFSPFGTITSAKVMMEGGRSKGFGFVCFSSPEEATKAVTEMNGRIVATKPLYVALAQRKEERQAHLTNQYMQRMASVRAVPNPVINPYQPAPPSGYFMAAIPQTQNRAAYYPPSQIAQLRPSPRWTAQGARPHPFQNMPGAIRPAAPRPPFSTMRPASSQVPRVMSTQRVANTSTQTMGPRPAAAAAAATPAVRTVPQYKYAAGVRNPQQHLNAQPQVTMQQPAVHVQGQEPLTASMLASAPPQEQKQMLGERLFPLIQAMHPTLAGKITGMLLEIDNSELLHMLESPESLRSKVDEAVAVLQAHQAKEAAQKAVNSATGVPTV

The assay has as its target Polyadenylate-binding protein 1 (Homo sapiens) (UniProt P11940). Kind of assay: PAM2 peptide displacement from PABP1 MLLE – biochemical, fluorescence polarization, FITC-PAM2, GST-MLLE, primary screen (AID 588489).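 Also: plate controls were DMSO wells with GST-MLLE for no effect and wells lacking GST-MLLE protein for full effect.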 To be noted: at 20 µM, stronger effect = higher value. (In fluorescence polarisation assays a small probe gives low polarisation when free and higher when bound to something large.)
Consider `Cc1cc2nc(C)n(CCCNC(=O)Nc3ccccc3)c2cc1C`, for which the inhibition was 4.6%.

Turning to `CC(=O)Nc1cc(-c2ccc(N3CCN(C)CC3)cc2)cn2c(-c3ccc(F)cc3)cnc12`, the inhibition is -30.8%.

Regarding `O=C(NC(=S)Nc1ncccn1)c1ccccc1Br`, the inhibition is 42.1% (active).

As for `COc1ccc(Br)cc1C(=O)NC(=S)Nc1cc(-c2nc3ccccc3[nH]2)ccc1C`, the inhibition is 43.3% (active).

With `COc1cccc(NC(=O)CN(C)C(=O)Cc2ccc(Cl)cc2Cl)c1`, the inhibition was -1.03%.

With `CCOC(=O)C1CCCCN1Cc1ccc(OC)c(OC)c1OC` (stereo not given), the inhibition was 0.49%.

Consider `COc1ccccc1C(=O)Oc1ccc(N2C(=O)CCC2=O)cc1`, for which the inhibition is -2.33%.

Take `CC(C)(C)[C@H]1C=C(C(=O)NCc2ccccc2)O[C@@H](OCc2ccc(CO)cc2)C1`: the inhibition was -0.14%.

Consider `CC(C)c1cc(C(=O)N/N=C/c2ccoc2)c(O)c(C(C)C)c1`, for which the inhibition is -7.21%.

Turning to `O=S(=O)(c1cccc(Cn2nnc(-c3ccc(F)cc3)n2)c1)N1CCOCC1`, the inhibition was -5.3%.

As to `CC1CN(C(=O)c2ccc3c(c2)OCO3)OC(c2ccccc2)O1` (stereo not given), the inhibition is 0.75%.

In the case of `COc1ccc(Nc2ccc([N+](=O)[O-])cn2)cn1`, the inhibition is 48.7% (active).

As to `CCCCOC(=O)CNc1nnc(SCC(=O)OCC)[nH]c1=O`, the inhibition was 38.4% (active).

On to `CCOC(=O)C(C)n1cnc2c(nnn2-c2cccc(OC)c2)c1=O` (stereo not given), for which the inhibition was 1.6%.

Take `O=C1c2ccccc2C(=O)N1CCc1nn[nH]n1`: the inhibition is -10.4%.

For the compound `COc1cc(/C=C/C(=O)OCC(=O)NCCCc2ccccc2)ccc1O`, the inhibition was 7.53%.

Consider `COc1cccc(NC(=O)CN(C)C(=O)CSC(=S)N2CCCC2)c1`, for which the inhibition is 40.8% (active).

Turning to `Cc1ccc(C)c(OCCC(=O)Nc2cccc(S(=O)(=O)N3CCCC3)c2)c1`, the inhibition was 10.9%.

Consider `C/C=C/c1ccc(OCCCCN2CCC(C)CC2)c(OC)c1`, for which the inhibition is -4.4%.

As for `O=C(c1ccc(Cn2cc([N+](=O)[O-])cn2)o1)N1CCCC1`, the inhibition was -7%.

With `Cc1cc(Cl)ccc1C(=O)C1CCCN(C(=O)CCN2CCCO2)C1` (stereo not given), the inhibition is -4.82%.

Regarding `COc1ccc(-c2nc(CS(=O)CC(=O)NCc3cccnc3)c(C)o2)cc1OC` (stereo not given), the inhibition was 23.2%.

With `CC(=O)Oc1ccc(N(C(C)=O)S(=O)(=O)c2ccc3ccccc3c2)cc1Br`, the inhibition was -22.5%.

Take `Cc1ccnc(SC2CC(=O)N(c3ccccc3)C2=O)n1` (stereo not given): the inhibition was 38.2% (active).

Take `COc1cc2c(cc1NC(=O)COC(=O)/C=C/c1ccccc1)oc1ccccc12`: the inhibition is 11%.

Take `C=CCc1cccc2cc(C(=O)NC3CCCC3)c(=O)oc12`: the inhibition was 6.38%.

Consider `Cc1cccc(CC(=O)N2CCN=C2SCc2ccc([N+](=O)[O-])cc2)c1`, for which the inhibition is 40.2% (active).

In the case of `O=C(c1ccc(F)cc1)N1CCC(n2nnc3ccccc32)CC1`, the inhibition is -6.3%.

In the case of `CCOC(=O)CNC(=O)CSc1nc2cccnc2n1CC`, the inhibition was 0.93%.

Turning to `O=S(=O)(NC(=S)Nc1ccccc1)c1ccc(F)cc1`, the inhibition is 33.4%.

For the compound `O=C(Cc1ccccc1Cl)N1CCN(c2ccccn2)CC1`, the inhibition is -6.28%.

In the case of `Cc1nc([N+](=O)[O-])nn1C12CC3CC(CC(Br)(C3)C1)C2`, the inhibition was 39.5% (active).

As for `CSCCC(NC(=O)C1CCC(C)CC1)C(=O)NCc1ccco1` (stereo not given), the inhibition is -8.36%.

Take `CC(C)=CCN1CCN(Cc2cc3ccccc3[nH]2)CC1CCO` (stereo not given): the inhibition was -5.44%.

Take `CCOC(=O)CSc1nc(C)c(Oc2ccc(Cl)cc2Cl)c(=O)[nH]1`: the inhibition was -8.63%.

With `Cc1ccc(OCC(=O)Nc2ccccc2C(=O)NC2CC2)cc1C`, the inhibition was 8.8%.

Turning to `Cc1cc(C)cc(C(=O)N2CCN=C2SCc2ccc([N+](=O)[O-])cc2)c1`, the inhibition was 34.7%.

Take `CCOC(=O)c1cc2sccc2n1Cc1ccc(C#N)cc1`: the inhibition is -2.73%.

Take `CC(=O)Nc1ccc(NC(=O)C(NS(=O)(=O)c2ccc3c(c2)OCCO3)C(C)C)cc1` (stereo not given): the inhibition was 1.54%.

`CCCCn1c(SCC(=O)NCCc2ccc(OC)c(OC)c2)nc2c1c(=O)n(C)c(=O)n2C`: the inhibition is 4.31%.

As for `Cc1nn(C)c(Oc2ccc(Cl)cc2)c1C=O`, the inhibition is -2.27%.

`CC(=O)Nc1ccc(N2C(=O)CC(Sc3nccc(C)n3)C2=O)cc1` (stereo not given): the inhibition was 20.5%.

On to `CCOC(=O)CNc1nc(Cl)nc(Nc2ccc(OC)cc2OC)n1`, for which the inhibition was 1.38%.

Take `CCOc1ccc(Cn2c(SCCCCC#N)nc3c2c(=O)n(C)c(=O)n3C)cc1OCC`: the inhibition is 44% (active).

`CCc1noc(C)c1C(=O)N1CCCC(N2CCN(c3ccc(F)cc3)CC2)C1` (stereo not given): the inhibition is -6.88%.

Consider `Cc1ccc(N/N=C2\COC(C)(C)CC2=O)cc1`, for which the inhibition was -0.27%.

As to `CC(NC(=S)Nc1ccc(OC(F)F)cc1)c1ccc(F)cc1` (stereo not given), the inhibition was -13.4%.

As for `Cc1cccc(NC(=O)CSC(N)=O)c1C`, the inhibition was 38.8% (active).

In the case of `Nc1nc(C23CC4CC(CC(C4)C2)C3)cs1`, the inhibition was -0.54%.

Turning to `CC(NC(=O)Nc1ccccc1)C(c1cccs1)N1CCN(c2ccccc2)CC1` (stereo not given), the inhibition is -4.15%.

Regarding `COc1cc(/C=C2/C(=O)ON=C2C)ccc1OCc1cccc(F)c1`, the inhibition is 41.5% (active).

As to `O=C1CSC2=NCN(c3ccccc3)CN12`, the inhibition is -6.21%.

`O=C1NCCn2nc3ccccc3c21`: the inhibition was 0.33%.

As to `Cc1ccccc1NC(=O)CCOc1ccccc1`, the inhibition was 4.98%.

With `CC(=O)NC(CC(=O)Nc1cccc(S(=O)(=O)N2CCCC2)c1)c1ccccc1` (stereo not given), the inhibition is -16.4%.

With `CN(C(=O)CCN1C(=O)/C(=C/c2ccccc2F)SC1=S)C1CCS(=O)(=O)C1` (stereo not given), the inhibition was 47.2% (active).

As for `Cc1ccc(C(=O)N/N=C\c2cc(Br)c(Br)o2)cn1`, the inhibition was 69.9% (active).

Regarding `CCOC(=O)C1CCCN(S(=O)(=O)c2ccc3c(c2)C(C)(C)C(=O)N3C)C1` (stereo not given), the inhibition was 0.52%.

`COCC(C)N=CC1=C(O)CC(C)(C)CC1=O` (stereo not given): the inhibition was 6.93%.

Regarding `Cc1cccc(NC(=O)COC(=O)CCc2ccccc2)c1C`, the inhibition is -0.48%.

On to `COc1ccc(OC)c(C2N(c3ccccn3)C(=O)C3CCCN32)c1` (stereo not given), for which the inhibition is -4.22%.

Regarding `CC1CCN(C(=S)NC(=O)c2ccccc2Br)CC1`, the inhibition was 15%.

Regarding `O=C(Cc1ccc(Cl)cc1)NC(=S)Nc1ccccc1O`, the inhibition was 37.5% (active).

Take `CC(C)(C)n1nc2c(c1NC(=O)c1cc3ccccc3o1)CSC2`: the inhibition is 47.2% (active).

On to `Cc1cc(=O)n(C)c(=O)n1CCCNc1ccccc1`, for which the inhibition is -0.23%.

As to `COc1ccccc1CNC(=O)CCCn1c(=O)c2ccccc2n(CC(=O)NC2CCCC2)c1=O`, the inhibition is 12%.

Consider `CC(=O)Nc1cc(-c2ccccc2F)cn2c(-c3cccc(C(F)(F)F)c3)cnc12`, for which the inhibition is -12.1%.

Take `C=CCC(NCCCO)c1cccc(OC)c1OC` (stereo not given): the inhibition was 9.54%.

Take `NS(=O)(=O)c1ccc(NC(=S)Nc2ccc(Br)c(Cl)c2)cc1`: the inhibition was 33.2%.

For the compound `CCCSc1nc2c(c(=O)n(C)c(=O)n2C)n1Cc1ccc(C)cc1`, the inhibition is -1.85%.

With `C=CC1=C(C(=O)O)N2C(=O)[C@@H](NC(=O)/C(=N\OCC(=O)O)c3csc(N)n3)[C@H]2SC1`, the inhibition was 41% (active).

`C=CC1=C(C(=O)O)N2C(=O)[C@@H](NC(=O)/C(=N/OCC(=O)O)c3csc(N)n3)[C@H]2SC1`: the inhibition is 30.8%.

For `Cc1cccc(N(C(=O)Cc2cccs2)C(C(=O)NC2CCCC2)c2ccsc2)c1` (stereo not given), the inhibition was -14.8%.

As for `COc1cccc(-n2c(=S)sc3c(=O)n(-c4ccccc4C)c(SCC(=O)O)nc32)c1`, the inhibition was -10.4%.

With `Cc1cc([N+](=O)[O-])nn1CCCC(=O)Nc1cccnc1Cl`, the inhibition is 2.45%.

Take `CCc1ccc2c(c1)C1(NN=C(c3ccccc3)S1)C(=O)N2` (stereo not given): the inhibition was 45.2% (active).

Regarding `CCOc1cc(C(=S)N2CCOCC2)ccc1O`, the inhibition is 20.9%.

As to `Cc1nnc(SCC(=O)N2CCOCC2)[nH]c1=O`, the inhibition was 11.7%.

On to `COc1ccc(C(C)(C)C)cc1NC(=O)CN(C)C1=NS(=O)(=O)c2ccccc21`, for which the inhibition was -40.4%.

For `Cc1cccc(-n2nc3c(c2NC(=O)c2cc4ccccc4o2)CS(=O)(=O)C3)c1`, the inhibition was 2.88%.

As for `Cc1cccc(NC(=O)CSc2nc3c(c(=O)[nH]2)CCCC3)c1C`, the inhibition was -11.1%.

Take `CCc1cc2cc(OC)ccc2nc1SCC(=O)Nc1cc(OC)c(OC)cc1C(=O)O`: the inhibition is 19.2%.

With `Cc1ccc(C2=NN(C)c3nc4ccccc4n3C2)cc1`, the inhibition is -3.04%.

Take `O=S(=O)(c1ccc(F)cc1)N1CC=C(c2ccccc2)CC1`: the inhibition is -8.32%.

Turning to `CC(=O)Nc1ccc(SCC(=O)NC(=O)c2ccc(Cl)cc2)cc1`, the inhibition was 15.4%.

As for `COC(=O)c1c(C)[nH]c(C)c1-c1ccc([N+](=O)[O-])cc1`, the inhibition was -2.95%.

Consider `CN(C)S(=O)(=O)c1cccc(NC(=O)COC(=O)C2(c3ccccc3F)CCCC2)c1`, for which the inhibition was 4.77%.

With `Nc1cccc2c1C(=O)N(Cc1nnc(-c3ccccc3Br)o1)C2=O`, the inhibition is 41.2% (active).

Take `COc1ccccc1C(=O)NC(=S)Nc1ccccc1N1CCCCC1`: the inhibition was 14.7%.

In the case of `Cc1ccccc1NC(=O)N1CCCC1C(=O)NCc1ccccc1` (stereo not given), the inhibition is -5.08%.

For the compound `CC(C)CCn1cnc2c1c(=O)n(CC(=O)NC(N)=O)c(=O)n2Cc1ccccc1`, the inhibition was -0.54%.

For `CCc1c(O)nc(SCC(=O)Nc2ccccc2)n(C(C)CC)c1=O` (stereo not given), the inhibition was 48% (active).

Take `CCN1C(=O)[C@H]2[C@@H](c3ccc(-c4ccc(OC)cc4)cc3)N[C@@](Cc3ccccc3)(C(=O)OC)[C@H]2C1=O`: the inhibition was -0.71%.

Regarding `CC(C)N(c1ccccc1)c1ncnc(NCCC(=O)O)c1[N+](=O)[O-]`, the inhibition was -7.92%.

For the compound `O=C(COC(=O)/C=C/c1nc2ccccc2s1)Nc1ccccc1Oc1ccccc1`, the inhibition was -5.84%.
